Composite z-score and z-score data for five compounds are collected here from PubChem BioAssay.

Calls of active or inactive are those of the source. Unless noted, no rule for the calls is given here.

Assay [1] is described as follows: anti-His antibody binders, primary screen, artefact control for SMM control protein annotation, biochemical, small-molecule microarray, 635 nm fluorescence (AID 1128).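 Also: score merges feature fluorescence with signal-to-noise for each printed compound spot.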 To be noted: anti-His Alexa647 antibody binding, higher = more signal.
Assay [2] relates to Human papillomavirus type 1a E7 protein (residues 1-88). As to the kind of experiment: HPV1a E7 small-molecule binders, primary screen, biochemical, small-molecule microarray, residues 1-88, 635 nm (AID 1129). As to conditions: small-molecule microarray binding, fluorescence 635 nm; higher = more signal.
Assay [3] addresses Focal adhesion kinase 1 (Homo sapiens) (UniProt Q05397). As to the kind of experiment: small-molecule microarray binders of FAK, primary screen, biochemical, 635/667 nm fluorescence, BSA, DTT (AID 1130).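 Also: composite of spot emission at 667 nm and signal to noise over triplicate slides.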 As to conditions: PTK2 binding, 635 nm fluorescence, higher = more signal.
The test system of assay [4] is Fibrinogen (Alexa647-labelled). As to the kind of experiment: fibrinogen binders on compound microarrays, profiling panel, artefact control for SMM control-protein annotation, biochemical, small-molecule microarray, 635/667 nm fluorescence (AID 1131).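 Also: z-score merges 667 nm fluorescence with per-spot signal-to-noise over triplicate slides.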 As to conditions: fibrinogen-A647 binding fluorescence, higher = more signal.
In assay [5] the target is Follistatin (Homo sapiens) (UniProt P19883). As to the kind of experiment: follistatin binders on small-molecule microarrays, primary screen, biochemical, small-molecule microarray, 635/667 nm fluorescence (AID 1132). To be noted: FST binding, 635 nm fluorescence, higher = more signal.
Sequence of Follistatin (Homo sapiens) (P19883 whole entry, looked up): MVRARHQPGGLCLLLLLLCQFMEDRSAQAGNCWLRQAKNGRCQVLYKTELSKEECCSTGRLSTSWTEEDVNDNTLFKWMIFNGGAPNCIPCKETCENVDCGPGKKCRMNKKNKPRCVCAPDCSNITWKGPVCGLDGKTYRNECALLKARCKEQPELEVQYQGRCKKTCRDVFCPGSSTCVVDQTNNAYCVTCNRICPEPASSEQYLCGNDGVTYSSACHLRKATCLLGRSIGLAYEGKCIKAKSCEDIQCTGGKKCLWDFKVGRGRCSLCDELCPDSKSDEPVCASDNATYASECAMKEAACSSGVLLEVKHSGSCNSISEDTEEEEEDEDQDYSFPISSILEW
The target of assay [6] is Fibroblast growth factor 2 (Homo sapiens) (UniProt P09038). Description: FGF2 binders on small-molecule microarrays, primary screen, biochemical, small-molecule microarray, 635/667 nm fluorescence (AID 1133). As to conditions: small-molecule microarray binding, FGF2, fluorescence 635/667; higher = more signal.
Sequence of Fibroblast growth factor 2 (Homo sapiens) (P09038 whole entry, looked up): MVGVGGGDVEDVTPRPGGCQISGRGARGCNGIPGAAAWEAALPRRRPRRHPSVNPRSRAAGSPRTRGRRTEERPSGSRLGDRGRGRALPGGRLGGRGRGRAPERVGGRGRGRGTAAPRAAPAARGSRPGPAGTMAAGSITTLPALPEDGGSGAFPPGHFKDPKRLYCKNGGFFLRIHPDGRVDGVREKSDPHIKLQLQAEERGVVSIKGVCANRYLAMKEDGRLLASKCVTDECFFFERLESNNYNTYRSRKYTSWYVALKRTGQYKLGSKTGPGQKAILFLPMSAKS
A short description of assay [7]: mitochondrial membrane potential change in A549 cells, profiling panel, cell-based, JC-1 fluorescence, basal, 24 h, 100 nL (AID 1138).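 Also: A549 lung adenocarcinoma cells under basal conditions with no added stimulus; test concentration not given here.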 As to conditions: higher = more signal.
The next assay has as its system Lefty1. As to the kind of experiment: Lefty1 binders on small-molecule microarrays, primary screen, biochemical, small-molecule microarray, 635/667 nm fluorescence (AID 1139). To be noted: small-molecule microarray binding, fluorescence 635/667; higher = more signal.
Assay [8] deals with wheat germ agglutinin (Triticum aestivum), Alexa647-labelled. Description: wheat germ agglutinin binders on compound microarrays, profiling panel, artefact control for SMM control-protein annotation, biochemical, small-molecule microarray, 635/667 nm fluorescence (AID 1140).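 Also: score merges 667 nm feature emission with signal to noise over triplicate slides.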 As to conditions: WGA-A647 binding, 635 nm fluorescence, higher = more signal.
The target of assay [9] is Luciferin 4-monooxygenase (Photinus pyralis) (UniProt P08659). As to the kind of experiment: firefly luciferase enzyme inhibitors, primary screen, biochemical, luminescence, purified enzyme, 2006 set (AID 1141).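 Also: cell-free assay with purified firefly luciferase at 100 ng per well in PBS; test concentration not given here.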 To be noted: SteadyGlo luminescence, 30 min, higher = more signal, called active from +8 up or from −8 down.
Sequence of Luciferin 4-monooxygenase (Photinus pyralis) (P08659 whole entry, looked up): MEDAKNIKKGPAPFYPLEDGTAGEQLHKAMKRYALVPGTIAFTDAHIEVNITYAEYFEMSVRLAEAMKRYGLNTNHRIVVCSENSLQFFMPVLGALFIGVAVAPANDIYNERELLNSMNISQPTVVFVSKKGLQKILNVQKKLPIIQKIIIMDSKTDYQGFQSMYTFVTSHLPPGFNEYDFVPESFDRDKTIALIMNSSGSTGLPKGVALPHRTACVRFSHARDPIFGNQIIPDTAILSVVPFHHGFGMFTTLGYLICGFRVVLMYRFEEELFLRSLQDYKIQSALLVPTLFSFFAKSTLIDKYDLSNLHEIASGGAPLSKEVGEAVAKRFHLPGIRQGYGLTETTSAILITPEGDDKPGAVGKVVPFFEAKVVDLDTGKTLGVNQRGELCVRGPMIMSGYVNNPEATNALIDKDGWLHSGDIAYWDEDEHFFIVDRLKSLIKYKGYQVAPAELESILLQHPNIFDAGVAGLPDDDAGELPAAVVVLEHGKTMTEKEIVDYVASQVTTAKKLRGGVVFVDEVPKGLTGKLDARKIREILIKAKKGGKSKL
The test system of assay [10] is Wnt5a (protein binding on small-molecule microarray). As to the kind of experiment: Wnt5a binders on small-molecule microarray, primary screen, biophysical, 635/667 nm fluorescence (AID 1142).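 Also: fluorescence read at 667 nm with signal to noise per printed feature.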 To be noted: 635 nm fluorescence, higher = more signal.
Assay [11] in a line: cell viability in Huh7 cells, primary screen, cytotoxicity control for HCV replication inhibitor project, CellTiter-Glo luminescence, basal, 48 h (AID 1143).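 Also: Huh7 hepatoma cells carrying a hepatitis C replication reporter with no stimulus; test concentration not given here.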 To be noted: Huh7 HCV replicon, higher = more signal, called active from +8 up or from −8 down. On the technique in general: In ATP-based viability assays light output follows the ATP content of the culture.
Assay [12] in a line: P. aeruginosa biofilm formation inhibitors, primary screen, PAO1 strain, BacTiter-Glo luminescence, LB-PBS (AID 1144). To be noted: 12 h, higher = more signal.
A short description of assay [13]: CREB reporter modulators without forskolin, primary screen, cell-based, PC12, CRE-LacZ reporter, unstimulated (AID 1145). To be noted: no forskolin, luminescence, 4.5 h, higher = more signal, called active from +8 up or from −8 down.
Assay [14] in a line: CREB reporter modulators under forskolin, primary screen, cell-based, PC12, CRE-LacZ reporter, forskolin-stimulated (AID 1146).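 Also: PC12 cells with 6xCRE LacZ reporter stimulated by forskolin 10 µM; beta-galactosidase reporter signal reflecting CREB driven transcription.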 To be noted: luminescence, 4.5 h, higher = more signal, called active from +8 up or from −8 down.
The target in assay [15] is Streptavidin (Streptomyces avidinii) (UniProt P22629). Description: streptavidin binders on small-molecule microarray, primary screen, artefact control for SMM compound annotation, biophysical, 635/667 nm fluorescence (AID 1147).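 Also: signal reflects streptavidin binding to arrayed compounds as a control protein.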 To be noted: streptavidin binding, higher = more signal.
Sequence of Streptavidin (Streptomyces avidinii) (P22629 whole entry, looked up): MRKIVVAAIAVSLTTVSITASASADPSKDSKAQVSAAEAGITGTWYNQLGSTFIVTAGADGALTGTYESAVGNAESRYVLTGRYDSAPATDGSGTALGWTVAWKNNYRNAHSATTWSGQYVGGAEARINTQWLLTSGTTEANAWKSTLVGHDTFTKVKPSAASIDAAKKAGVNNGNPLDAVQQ
Assay [16] can be described thus: small-molecule binders of probe aInhba, primary screen, biochemical, small-molecule microarray, 635/667 nm fluorescence (AID 1148).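 Also: score merges 667nm spot fluorescence with signal-to-noise for antibody binding to printed compounds.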 To be noted: higher = more signal.
For assay [17], the target named is Torsin-1A (Homo sapiens) (UniProt O14656). As to the kind of experiment: torsin A binders from cell lysate, primary screen, small-molecule microarray, wild-type, 635/667 nm (AID 1149). As to conditions: COS7 hTOR1A-WT lysate, 635 nm fluorescence, higher = more signal.
Sequence of Torsin-1A (Homo sapiens) (O14656 whole entry, looked up): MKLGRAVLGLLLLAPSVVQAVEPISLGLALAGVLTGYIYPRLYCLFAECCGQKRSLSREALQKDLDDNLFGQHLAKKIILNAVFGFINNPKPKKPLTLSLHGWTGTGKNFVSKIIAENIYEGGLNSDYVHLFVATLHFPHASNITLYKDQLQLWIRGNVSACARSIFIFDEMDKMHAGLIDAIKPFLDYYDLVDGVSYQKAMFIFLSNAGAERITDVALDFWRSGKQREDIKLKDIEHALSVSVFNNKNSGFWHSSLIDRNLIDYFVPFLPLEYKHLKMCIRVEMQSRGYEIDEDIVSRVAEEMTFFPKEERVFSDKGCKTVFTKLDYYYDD
Assay [18] has the same target. As to the kind of experiment: small-molecule binders of mutant TOR1A in lysate, primary screen, cell lysate, small-molecule microarray, COS7 lysate, 635/667 nm fluorescence (AID 1150).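 Also: score pools 667 nm emission and signal to noise measuring lysate protein binding.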 As to conditions: COS7 hTOR1A mutant lysate, 635 nm fluorescence, higher = more signal.
The test system of assay [19] is Sonic hedgehog protein (Shh). Description: small-molecule binders of Shh protein, primary screen, biochemical, small-molecule microarray, 635/667 nm fluorescence (AID 1151).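 Also: Shh protein binding to compounds spotted on small-molecule microarray slides; score combines spot fluorescence intensity with signal-to-noise across triplicate slides.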 As to conditions: small-molecule microarray binding, 635 nm fluorescence; higher = more signal.

Sequence of Focal adhesion kinase 1 (Homo sapiens) (Q05397 whole entry, looked up): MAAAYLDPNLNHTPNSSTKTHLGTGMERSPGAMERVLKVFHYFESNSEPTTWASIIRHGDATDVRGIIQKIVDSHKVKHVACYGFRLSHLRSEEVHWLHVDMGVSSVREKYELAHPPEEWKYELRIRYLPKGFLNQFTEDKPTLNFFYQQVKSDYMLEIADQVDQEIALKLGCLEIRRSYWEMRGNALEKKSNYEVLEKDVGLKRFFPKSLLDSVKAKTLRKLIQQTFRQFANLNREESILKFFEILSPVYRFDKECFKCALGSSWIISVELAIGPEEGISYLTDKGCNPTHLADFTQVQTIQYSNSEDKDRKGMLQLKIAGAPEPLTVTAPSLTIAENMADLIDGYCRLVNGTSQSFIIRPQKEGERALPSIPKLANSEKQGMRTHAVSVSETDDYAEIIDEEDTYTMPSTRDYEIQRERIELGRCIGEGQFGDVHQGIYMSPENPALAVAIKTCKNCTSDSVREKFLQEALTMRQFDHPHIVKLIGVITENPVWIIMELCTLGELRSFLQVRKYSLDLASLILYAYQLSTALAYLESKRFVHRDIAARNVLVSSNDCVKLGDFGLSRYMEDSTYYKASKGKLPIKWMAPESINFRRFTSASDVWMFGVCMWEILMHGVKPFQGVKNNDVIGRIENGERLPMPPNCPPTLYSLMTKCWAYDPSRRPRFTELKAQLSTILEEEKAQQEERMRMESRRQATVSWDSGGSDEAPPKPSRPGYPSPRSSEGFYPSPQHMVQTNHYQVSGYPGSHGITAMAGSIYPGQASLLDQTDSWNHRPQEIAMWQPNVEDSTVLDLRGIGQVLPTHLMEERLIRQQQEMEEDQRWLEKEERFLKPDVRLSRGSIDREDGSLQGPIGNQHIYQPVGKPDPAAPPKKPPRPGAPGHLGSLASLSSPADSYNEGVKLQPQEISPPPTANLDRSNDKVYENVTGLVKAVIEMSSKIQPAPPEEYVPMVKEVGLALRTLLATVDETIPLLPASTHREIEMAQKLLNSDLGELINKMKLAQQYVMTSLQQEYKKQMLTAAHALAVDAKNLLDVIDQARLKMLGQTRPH

For `CC(C)C[C@H](NC(=O)CCC1CC(OC(=O)NCc2cccc3ccccc23)CC2(CCCC(COC(=O)NCc3ccccc3)O2)O1)C(=O)NCC(c1ccccc1)c1ccccc1` (stereo not given in full), the composite z-score in assay [1] turned out to be 0.231; in [2] it was 1.13; in [3] it was 0.383; in [4] it was 0.803; in assay [5] it was 0.909; in assay [6], 1.27. Further, the composite z-score in the assay with Lefty1 was 1.07; in assay [8], 0.493; in assay [10] it was 0.451; in [15], 0.396; in assay [16] it was -0.0963; with Torsin-1A (Homo sapiens) [17] it was 0.317. The composite z-score with Torsin-1A (Homo sapiens) [18] is 0.0582; in assay [19], 0.954. Further, the z-score in assay [7] was 1.09; in [9] it was 0.43 (inactive); in assay [11], -0.363 (inactive); in assay [12] it was -0.434 (inactive); in assay [13], -0.258 (inactive); in assay [14], 0.728 (inactive).
For the compound `CC(C)=NOC[C@@H](C)[C@H](OCc1ccccc1)C(C)C`, the composite z-score is 0.164 in assay [1]; -1.56 in assay [2]; -0.15 in assay [3]; -0.22 in assay [4]; -0.476 in assay [5]; -0.229 in assay [6]. The composite z-score in the assay on Lefty1 was -0.458; in assay [8] it was -0.351; in [10], -0.437; in assay [15], 0.0253; in [16], -0.128; with Torsin-1A (Homo sapiens) [17] it was -0.522. Further, the composite z-score with Torsin-1A (Homo sapiens) [18] was -0.31; in [19] it was -0.448. In addition, the z-score in assay [7] is -0.375; in assay [9], -1.4 (inactive); in assay [11], 0.563 (inactive); in assay [12] it was -0.181 (inactive); in assay [13], 1.17 (inactive); in [14], 0.112 (inactive).
On to `CCOC(=O)[C@H](CC(C)C)NC(=O)CCC1CC(OC(=O)NCCc2ccc(F)cc2)CC2(CCCC(COC(=O)NCCOc3ccccc3)O2)O1` (stereo not given in full), for which the composite z-score is 0.744 in [1]; 0.698 in [2]; 0.231 in assay [3]; 0.985 in assay [4]; 0.826 in assay [5]; 0.692 in assay [6]. The composite z-score in the assay on Lefty1 is 1.35; in [8], 0.394; in assay [10] it was 0.32; in assay [15], 0.939; in [16] it was 0.336; with Torsin-1A (Homo sapiens) [17] it was 0.0137. Also, the composite z-score with Torsin-1A (Homo sapiens) [18] was determined as 0.15; in assay [19], 1.01. For the same compound, the z-score in assay [7] was 0.0542; in assay [9], 0.96 (inactive); in assay [11], -1.81 (inactive); in assay [12], -0.446 (inactive); in assay [13] it was 0.469 (inactive); in [14], 0.127 (inactive).
On to `COc1ccc(COC(=O)NN=C2C[C@@H](O)[C@@H](O)[C@@H]3[C@@H]4C(=O)N(C5CCCCC5)C(=O)[C@@H]4CC[C@H]23)cc1`, for which the composite z-score in assay [1] was -0.823; in assay [2], -0.552; in assay [3], -0.497; in assay [4], -0.439; in assay [5], -1.72; in [6], -1.04. Also, the composite z-score in the assay with Lefty1 is -1.42; in assay [8], 0.778; in assay [10], -0.244; in [15], -0.332; in assay [16], -0.337; with Torsin-1A (Homo sapiens) [17], -0.0324. Also, the composite z-score in the assay with Torsin-1A (Homo sapiens) [18] is 0.408; in [19], -1.61. Besides, the z-score in assay [7] was 0.195; in assay [9], -0.224 (inactive); in assay [11], -0.146 (inactive); in assay [12], 0.345 (inactive); in assay [13], 1.61 (inactive); in assay [14], -0.0264 (inactive).
Consider `C#CCCCON=C1C[C@@H](O)[C@@H](O)[C@@H]2[C@@H]3C(=O)N(CCC(=O)OCC)C(=O)[C@@H]3CC[C@H]12`, for which the composite z-score in [1] is 0.997; in assay [2], 0.929; in assay [3] it was -0.0834; in assay [4], 0.375; in assay [5] it was 1.06; in assay [6] it was 0.613. Besides, the composite z-score was 0.861 in the assay on Lefty1; 0.101 in assay [8]; 0.104 in assay [10]; 0.873 in assay [15]; -0.0736 in assay [16]; 0.0183 in the assay with Torsin-1A (Homo sapiens) [17]. Moreover, the composite z-score in the assay with Torsin-1A (Homo sapiens) [18] was found to be 0.36; in [19] it was 1.65. Further, the z-score in [7] is 0.317; in assay [9], -0.891 (inactive); in assay [11] it was -1.42 (inactive); in assay [12], 1.11 (inactive); in assay [13], -0.295 (inactive); in [14], 0.783 (inactive).
